PubChem BioAssay (NCI)
About 79,000 compounds went through this panel and 15% of them were active in at least one assay; those are over-represented in the sample as a whole. Calls of active or inactive are those of the source. Cut-off read from the data, not from the text of the source: active = growth inhibition above about 70%; inactive = the rest.

Legend:
[1] = NCI Yeast Anticancer Drug Screen. Data for the rad52 strain (AID 147);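 note: 0% = growth of vehicle-treated control cultures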; conditions: S. cerevisiae rad52 mutant growth inhibition, active compounds read high
Summary of the method: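 Growth of repair-deficient yeast cells was compared between compound-treated and vehicle-treated cultures to give percent inhibition.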

[2] = NCI Yeast Anticancer Drug Screen. Data for the wt1 strain (AID 149);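 note: 0% = growth of vehicle-treated wt1 cultures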; conditions: S. cerevisiae wt1 strain (SPY 50644) growth inhibition, active compounds read high
Summary of the method: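 Each compound is tested on wt1 yeast and the loss of growth versus vehicle gives the inhibition value.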

[3] = NCI Yeast Anticancer Drug Screen. Data for the rad50EPP+ strain (AID 151);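 note: 0% = growth of vehicle-treated control cultures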; conditions: S. cerevisiae rad50 mutant strain, active compounds read high
Summary of the method: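 Measured: growth inhibition of rad50EPP+ yeast. Reference: vehicle-treated controls. Screen uses strains with defined genetic alterations in DNA damage repair or cell cycle control.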

[4] = NCI Yeast Anticancer Drug Screen. Data for the mgt1 strain (AID 153); conditions: S. cerevisiae mgt1 mutant growth inhibition, active compounds read high
Summary of the method: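 Compounds were applied to mgt1 mutant yeast, and growth was then compared against vehicle-treated control cultures to give percent inhibition.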

[5] = NCI Yeast Anticancer Drug Screen. Data for the rad50 strain (AID 155);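 note: 0% = growth of vehicle-only cultures of the same strain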; conditions: S. cerevisiae rad50 strain growth inhibition, active compounds read high
Summary of the method: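 Vehicle-treated cultures provide the reference for the growth inhibition reported for compound-exposed, repair-deficient yeast.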

[6] = NCI Yeast Anticancer Drug Screen. Data for the mec2-1 strain (AID 157); conditions: S. cerevisiae mec2-1 strain, active compounds read high
Summary of the method: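 Compounds were applied to mec2-1 yeast cells. Their growth was then compared with that of vehicle-treated cultures to give growth inhibition.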

[7] = NCI Yeast Anticancer Drug Screen. Data for the rad14 strain (AID 159);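 note: 0% = growth of vehicle-treated control cultures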; conditions: S. cerevisiae rad14 strain growth inhibition, active compounds read high
Summary of the method: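 Inhibition of growth is reported for a repair-deficient yeast mutant following compound treatment, calculated relative to cultures that received vehicle.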

[8] = NCI Yeast Anticancer Drug Screen. Data for the sgs1 mgt1 strain (AID 161);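 note: 0% = growth of cultures given vehicle only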; conditions: S. cerevisiae sgs1 mgt1 strain, active compounds read high
Summary of the method: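 Compounds are added to genetically altered yeast, and growth is compared with cultures given vehicle alone to give percent inhibition.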

[9] = NCI Yeast Anticancer Drug Screen. Data for the CLN2oe strain (AID 163);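 note: 0% = growth of vehicle-only control cultures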; conditions: S. cerevisiae CLN2oe strain, active compounds read high
Summary of the method: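 Cells of an engineered yeast line with disturbed cell-cycle regulation are treated with compound. Inhibition of growth is then calculated relative to the vehicle-treated reference.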

[10] = NCI Yeast Anticancer Drug Screen. Data for the cln2 rad14 strain (AID 165);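 note: 0% = growth equal to vehicle treated cultures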; conditions: S. cerevisiae cln2 rad14 strain, active compounds read high
Summary of the method: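 Strain: cln2 rad14 yeast, altered in cell cycle control and DNA damage repair. Read-out: growth inhibition vs vehicle.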

[11] = NCI Yeast Anticancer Drug Screen. Data for the bub3 strain (AID 167); conditions: S. cerevisiae bub3 mutant strain, active compounds read high
Summary of the method: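 Mutant yeast screening strain plus compound; vehicle-treated cultures serve as the 0% inhibition reference.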

[12] = NCI Yeast Anticancer Drug Screen. Data for the wt2 strain (AID 169); conditions: S. cerevisiae wt2 strain growth inhibition, active compounds read high
Summary of the method: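 Growth of compound-treated yeast is measured and expressed as inhibition relative to vehicle-only controls.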

[13] = NCI Yeast Anticancer Drug Screen. Data for the mlh1 strain (AID 171);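 note: 0% = growth of vehicle-treated control cultures of the same strain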; conditions: S. cerevisiae mlh1 strain growth inhibition, active compounds read high
Summary of the method: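 Test agents were incubated with yeast bearing a defined DNA damage repair or cell cycle control alteration; values are growth inhibition normalised to vehicle-treated cultures.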

[14] = NCI Yeast Anticancer Drug Screen. Data for the sgs1 strain (AID 173);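 note: 0% = growth of vehicle-only control cultures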; conditions: S. cerevisiae sgs1 mutant, active compounds read high
Summary of the method: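 Strain with an altered DNA repair or cell cycle pathway exposed to compound. Growth then measured. Value = inhibition versus vehicle control.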

[15] = NCI Yeast Anticancer Drug Screen. Data for the mlh1 rad18 strain (AID 175); conditions: S. cerevisiae mlh1 rad18 strain growth inhibition, active compounds read high
Summary of the method: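 A repair-deficient yeast strain is exposed to test compound, and growth is scored relative to vehicle-treated controls.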

[16] = NCI Yeast Anticancer Drug Screen. Data for the rad18 strain (AID 177); conditions: S. cerevisiae rad18 mutant growth inhibition, active compounds read high
Summary of the method: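 DNA-repair-defective yeast; compound treatment; growth inhibition scored against vehicle.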

[17] = at 5.0 µM (retest, dose inferred, filed as 0.5)
[18] = at 50.0 µM (retest, dose inferred, filed as 5.0)

Measured: growth inhibition

COc1ccc(/C=C2\SC(=S)N(/C=C3\C(=O)N(c4ccccc4)N=C3C)C2=O)cc1OC
inactive: [1]; at 1.2 µM 3% | [1]; at 3.7 µM 8% | [1]; at 11.0 µM 25% | [1]; at 33.0 µM 64% | [2]; at 1.2 µM 3% | [2]; at 3.7 µM 5% | [2]; at 11.0 µM 11% | [2]; at 33.0 µM 48% | [3]; at 1.2 µM -1% | [3]; at 3.7 µM 6% | [3]; at 11.0 µM 24% | [3]; at 33.0 µM 55% | [3]; at 100.0 µM 58% | [4]; at 1.2 µM 1% | [4]; at 3.7 µM 3% | [4]; at 11.0 µM 27% | [5]; at 1.2 µM -5% | [5]; at 3.7 µM -10% | [5]; [17] 5% | [5]; at 11.0 µM 9% | [5]; at 33.0 µM 61% | [5]; [18] 51% | [5]; at 50.0 µM 63.4% | [6]; at 1.2 µM 3% | [6]; at 3.7 µM 4% | [6]; [17] -7% | [6]; at 11.0 µM 18% | [6]; at 33.0 µM 65% | [6]; [18] 52% | [7]; at 1.2 µM 3% | [7]; at 3.7 µM 4% | [7]; at 11.0 µM 26% | [7]; at 33.0 µM 66% | [8]; [17] -4% | [9]; at 1.2 µM -18% | [9]; at 3.7 µM -9% | [9]; at 11.0 µM 3% | [9]; at 33.0 µM 58% | [10]; [17] -5% | [10]; [18] 61% | [10]; at 50.0 µM 50.8% | [11]; at 1.2 µM -2% | [11]; at 3.7 µM 0% | [11]; [17] 5% | [11]; at 11.0 µM 11% | [11]; at 33.0 µM 42% | [11]; [18] 17% | [11]; at 50.0 µM 67.6% | [11]; at 100.0 µM 65% | [12]; at 1.2 µM -2% | [12]; at 3.7 µM 2% | [12]; at 11.0 µM 26% | [13]; at 1.2 µM 0% | [13]; at 3.7 µM 3% | [13]; at 11.0 µM 25% | [14]; at 1.2 µM 4% | [14]; at 3.7 µM 15% | [14]; at 11.0 µM 42% | [15]; [17] 7% | [15]; [18] 67% | [16]; at 1.2 µM 5% | [16]; at 3.7 µM 17% | [16]; at 11.0 µM 37% | [16]; at 33.0 µM 68%
active: [1]; at 100.0 µM 77% | [2]; at 100.0 µM 76% | [4]; at 33.0 µM 79% | [4]; at 100.0 µM 89% | [5]; at 100.0 µM 71% | [6]; at 50.0 µM 73.2% | [6]; at 100.0 µM 80% | [7]; at 100.0 µM 74% | [8]; [18] 83% | [8]; at 50.0 µM 79.2% | [9]; at 100.0 µM 71% | [12]; at 33.0 µM 82% | [12]; at 100.0 µM 89% | [13]; at 33.0 µM 81% | [13]; at 100.0 µM 88% | [14]; at 33.0 µM 86% | [14]; at 100.0 µM 90% | [15]; at 50.0 µM 76.2% | [16]; at 100.0 µM 74%
